Laboratory results from PubChem BioAssay (NCI).
Where “and” joins values, the source holds several entries; their conditions need not be identical. Equal entries are not always repeated. This is part of a sample that, as a whole, favours compounds with a hit. Of some 83,000 tested, about 20% had one in any assay.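 96-well plates, one dose, 48 hours. Percent growth reported; active if below 10.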 Unmarked numbers belong to inactive results. Calls of active or inactive are those of the source.

Tested on: MDA-MB-468 breast
Experiment: NCI-60 one-dose screen, 48 h (100 = growth as untreated, 0 = no growth, -100 = all killed)
Conditions: 10 µM unless noted

| SMILES | growth |
| --- | --- |
| CCOC(=O)CSc1c(-c2ccccc2)c2cc(Cl)ccc2[nH]c1=O | 98% |
| COc1ccc(/C=C2\N=C(c3ccccc3)N(C(=O)c3ccccc3O)NC2=O)cc1 | 106% |
| O=C1c2ccccc2C(=O)C1c1ccc(Br)cc1 | 115% |
| Cc1ccc(S(=O)(=O)Nc2ccc(Cl)cc2)cc1 | 107% |
| O=C1NC(=O)c2c1c1c3ccccc3ccc1c1[nH]c3ccccc3c21 | 7.32% (active) |
| Cn1cc(-c2csc(-c3c[nH]c4ncccc34)n2)c2cc(Br)cnc21 | 15.4% |
| O=C(O)c1ccc(-c2nn(-c3ccc(C(F)(F)F)cc3)cc2CNc2ccc(Oc3ccccc3)cc2)cc1 | 117% |
| O=C(/C=C/c1ccccc1)c1ccccc1O | 64.4% |
| COc1ccc2c(c1OC)O/C(=C\c1ncc([N+](=O)[O-])n1C)C2=O | 69.9% |
| NS(=O)(=O)c1ccc(C(=O)N=Nc2c(O)[nH]c3ccc(Cl)cc23)cc1 | 110% |
| C=C[C@@]1(C)CC(=O)[C@@H](C(C)(C)c2cn(C)c3ccc(Br)cc23)C[C@@H]1O[Si](C)(C)C(C)(C)C | 100% |
| C=C(CBr)[C@@H]1CC[C@]2(C(=O)O)CC[C@]3(C)[C@H](CC[C@@H]4[C@@]5(C)CCC(=O)C(C)(C)[C@@H]5CC[C@]43C)[C@@H]12 | 40.3% |
| CC[C@]12C=CCN3CC[C@@]4(c5ccc(OC)cc5N(C)[C@H]4[C@@](O)(C(=O)OC)[C@@H]1OC(=O)CCC(=O)O[C@H]1CC[C@H]4[C@@H]5CCC6=CC(=O)CC[C@@H]6[C@H]5CC[C@]14C)[C@@H]32 | -30.2% [100 µM] (active) |
| COc1cccc(O)c1O | 86.7% |
| C=CC[N+](C)(C)C | 97.4% |
| COc1ccc(C(=O)Nc2cccc(C3CC(=O)c4c(cc(OC)c(OC)c4OC)O3)c2)cc1 (stereo not given) | -2.79% (active) |
| C=CC1(C)C(O[Si](C)(C)C(C)(C)C)CC2C3OC(=O)NC31c1cccc3c1[C@H](C(=O)N3C)C2(C)C (stereo not given in full) | 31.3% |
| Cc1ccc(C2(C)NC(=O)N(CC(=O)Nc3cccc(C)c3)C2=O)cc1 (stereo not given) | 89% |
| O=C(Nc1ccccc1)Nc1cccc(-n2cc(-c3ccncc3)c(-c3ccc(O)c(Cl)c3)n2)c1 | 54.8% |
| CCC(c1ccc(OC)cc1)C(CC)c1ccc(O)c(CN2CCN(C)CC2)c1 (stereo not given) | 30% |

| SMILES | growth |
| --- | --- |
| CC[C@H](C)C(=O)O[C@H]1C[C@@H](C)C=C2C=C[C@H](C)[C@H](CC[C@@H]3C[C@@H](O)CC(=O)O3)[C@H]21 | 103% |
| CCOC(=O)c1cc(C(=O)c2ccc(O)c(O)c2)n2ccc(-c3ccn4c(C(=O)c5ccc(O)c(O)c5)cc(C(=O)OCC)c4c3)cc12 | 112% |
| O=C(NCc1ccc(Cl)cc1Cl)C1CCC(=O)N1c1cccs1 (stereo not given) | 115% |
| CCCCC(O)(c1ccc(Cl)cc1)C(CN1CCOCC1)c1ccc(Cl)cc1 (stereo not given) | 24.7% |
| COc1cccc(NC(=O)Cn2cc(CN3CCN(c4ccnc5cc(Cl)ccc45)CC3)nn2)c1 | 84.1% |
| C1Cc2onc(-c3noc4c3CCC4)c2C1 | 110% |
| CC(=O)c1ccc2c(c1)c1ccccc1n2C | 79.5% |
| O=C(CCCCCCNC(=O)C(O)(O)C(F)(F)F)Nc1ncc(-c2ccc(Br)cc2)s1 | -35.8% (active) |
| CS(=O)(=O)c1ccc(Nc2nc(N[C@H]3CCCC[C@H]3N)nc3cc[nH]c(=O)c23)cc1 | -75.2% (active) |
| O=C1c2ccccc2C(=O)c2c1oc1oc3c(c(=O)c21)c(=O)n(-c1ccccc1)c1ccccc31 | -27.3% (active) |
| COc1ccc(-c2nc(SC)nc(N3CCOCC3)c2C#N)cc1 | 101% |
| CC(=O)Nc1ccc(S(=O)(=O)NC(CCC(=O)Nc2ccc(Cl)cc2)C(=O)O)cc1 (stereo not given) | 98.8% |
| O=C1C=C(Nc2ccccc2)c2ccccc2C1=O | 78% and 76.9% |
| Cc1ccc(NC(=O)C(Cl)Cl)cc1 | 90.9% |
| O=C1N=C(N2CCOCC2)S/C1=C\c1cn(-c2ccccc2)nc1-c1ccccc1 | 83.3% |
| CC(c1cc(Cl)ccc1O)c1cc(Cl)ccc1O | 6.87% (active) |
| CCSc1sc(-c2ccc(C)cc2)nc1[P+](c1ccccc1)(c1ccccc1)c1ccccc1 | -61.4% (active) |
| Cc1cc(=O)[nH]c(NN=C2CCCC2)n1 | 116% |
| CCOC(=O)c1cn2ncnc(Oc3ccc(NC(=O)NC4CC4)c(Cl)c3)c2c1C | 90.1% |
| CCOC(=O)[C@@H](Cc1ccccc1)NC(=O)c1[nH]c2ccc(Cl)cc2c(=O)c1C | 78% |
